The panel holds about 83,000 compounds, 20% with a hit somewhere; the sample as a whole holds those more often.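 Negative percent growth values reflect cell death: -40 means 40% of the cells present at the start died, and -100 means all died.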 Active and inactive are the calls of the source. Rule for the calls: active = growth percent below 10; inactive = the rest.
Tests used:
Assay in all cases: NCI-60 one-dose screen, 48 h (100 = growth as untreated, 0 = no growth, -100 = all killed)
Conditions in all cases: 10 µM
[1] = tested on: BT-549 breast
[2] = tested on: MDA-MB-435 melanoma
[3] = tested on: SW-620 colon
[4] = tested on: MCF7 breast
[5] = tested on: HCT-116 colon
[6] = tested on: HCC-2998 colon
[7] = tested on: KM12 colon

Measured: growth

COc1ccc(OC)c(NC(=O)c2sc3nc4c(cc3c2N)C(=O)CCC4)c1
inactive: [1] 93.7% | [2] 28.4% | [3] 82.3% | [4] 81.3% | [5] 97% | [6] 78.6% | [7] 74.8%

CN(C)c1ccc(N=C2C=CC(=O)c3ccccc32)cc1
inactive: [1] 94.5% | [3] 93.3% | [4] 53.1% | [5] 78.4% | [6] 67.3% | [7] 54.8%
active: [2] -87%

COc1cccc(NC(=O)c2sc3nc4c(cc3c2N)C(O)CCC4)c1 (centres undefined)
active: [2] -32.5%
inactive: [1] 44.4% | [3] 23.8% | [4] 15.5% | [5] 12.3% | [6] 19.6% | [7] 16.7%

COc1ccc2c(c1)C(=O)c1c-2c(OCCN(C)C)nc2ccccc12
inactive: [1] 85.4% | [2] 33.3% | [5] 10.4% | [6] 44.9% | [7] 23.1%
active: [3] -7.66% | [4] 6.19%

O=[N+]([O-])c1ccc(Oc2cc(Cl)c(Cl)cc2Cl)c(C(F)(F)F)c1
inactive: [1] 110% | [2] 95.6% | [3] 106% | [4] 97.9% | [5] 102% | [6] 123% | [7] 101%

C/C(=N\Nc1nc2ccccc2s1)c1ccncn1
active: [4] 4.99% | [5] 5.21%
inactive: [1] 46.3% | [2] 46.2% | [3] 31.2% | [6] 46.3% | [7] 39.1%

COc1ccc(C2CC(c3ccc(N(C)C)cc3)=NN2c2ccc(S(N)(=O)=O)cc2)cc1 (centres undefined)
inactive: [1] 75% | [2] 36.9% | [3] 58% | [4] 20.5% | [5] 18.7% | [6] 75% | [7] 29.1%

CN(C)C(=S)N/N=C\C=N/NC(=S)N(C)C
inactive: [1] 81% | [2] 67% | [3] 64.1% | [4] 12% | [6] 80.4% | [7] 81.5%
active: [5] 0.438%

COc1cc(-c2cc(/C=C/C(=O)c3ccc4c(c3)OCO4)[nH]n2)cc(OC)c1OC
inactive: [1] 60.9% | [2] 31.2% | [3] 47.4% | [4] 17.3% | [5] 31.4% | [6] 103% | [7] 18%

COc1cc(-c2nnc(-c3c(-c4ccc(F)cc4)nc4ccccn34)o2)cc(OC)c1OC
inactive: [1] 66.1% | [2] 93.5% | [3] 90% | [4] 73.3% | [5] 34.1% | [6] 105% | [7] 81.7%

O=S(=O)(Nc1ccccn1)c1ccc(N=Nc2ccc(O)c3ncccc23)cc1
inactive: [2] 10.1% | [3] 11.7% | [5] 10.6% | [6] 35.7% | [7] 14.1%
active: [1] 1.2% | [4] 5.03%

CCCCC(CCCCCC(CCCC)NCc1ccc2c(c1)OCO2)NCc1ccc2c(c1)OCO2 (centres undefined)
active: [1] -65.7% | [2] -82.4% | [3] -100% | [4] -100% | [5] -100% | [6] -100% | [7] -100%

CCCCC/C=C/C(=O)CCc1ccc(O)c(OC)c1
active: [4] 1.77%
inactive: [1] 66.9% | [2] 19.4% | [3] 68.4% | [5] 13.6% | [6] 21% | [7] 31.1%

O=C1C(c2ccccc2)C2C=CC(C2)N1O (centres undefined)
inactive: [1] 136% | [2] 107% | [3] 109% | [4] 104% | [5] 104% | [6] 103% | [7] 108%

N=c1c2c(-c3ccccc3)c(-c3ccccc3)n(Cc3ccccc3)c2ncn1CCCO
inactive: [1] 88.5% | [2] 34.2% | [3] 21.6% | [5] 13.3% | [6] 64.3% | [7] 29.9%
active: [4] 2.77%

CCOC(=O)C(NC(=O)C(Cl)Cl)C(O)c1ccccc1 (centres undefined)
inactive: [1] 112% | [2] 94.9% | [3] 100% | [4] 94.8% | [5] 85.3% | [6] 110% | [7] 110%

CC/C(=N\N=C(/CC)c1ccc(Br)cc1)c1ccc(Br)cc1
inactive: [1] 91.1% | [2] 106% | [3] 102% | [4] 90.9% | [5] 78.1% | [6] 99.4% | [7] 99.5%

Cc1nc2ccc(CN(C)c3ccc(C(=O)N[C@@H](CCC(=O)O)C(=O)O)s3)cc2c(=O)[nH]1
inactive: [1] 57.4% | [2] 61.6% | [3] 71.4% | [4] 23.3% | [5] 40% | [6] 28.5% | [7] 73.4%

COc1ccc(Cl)cc1C(=O)Nc1nc2ccc(Cl)cc2s1
inactive: [1] 97.7% | [2] 97.6% | [3] 101% | [4] 41.7% | [5] 53.2% | [6] 102% | [7] 94.8%

CCCCCCCCN(CCCCCCCC)CCCCCCCCCN1CCCc2cc(OC)ccc21
inactive: [1] 94.9% | [2] 104% | [3] 99% | [4] 96% | [5] 75.7% | [6] 93.2% | [7] 104%

COc1ccc(-c2nc3sc(C4CC4)nn3c2/C=C2/C(=O)Nc3ccc(OC)cc32)cc1
inactive: [1] 40.1% | [2] 61.6% | [3] 77.7% | [4] 30.1% | [5] 66.3% | [6] 104% | [7] 77.8%

O=C(Nc1cccc(Br)c1)c1cc(=O)[nH]c2ccccc12
inactive: [1] 82.1% | [2] 101% | [3] 102% | [4] 84% | [5] 109% | [6] 104% | [7] 101%

Cc1cc2ccccc2nc1-c1ccccc1F
inactive: [1] 92.2% | [2] 111% | [3] 106% | [4] 101% | [5] 102% | [6] 109% | [7] 110%

O=S(=O)(NCCCNc1nccc(-c2c(-c3ccc(F)cc3)nc3sccn23)n1)c1ccc2ccccc2c1
inactive: [1] 46.1% | [2] 25.7% | [3] 51.9% | [4] 30.3% | [5] 37.2% | [7] 19.9%
active: [6] 7.22%

Oc1[nH]c2ccc(Cl)cc2c1/C=c1/ccc2c(c1)N=C(c1cc(F)cc(F)c1)N=2
active: [2] 1.43% | [4] 5.27%
inactive: [1] 81.9% | [3] 53.8% | [5] 52.2% | [6] 86.2% | [7] 44.4%

FC(F)(F)c1ccc(-c2cnc(Cl)nc2N2CCC3(CC2)OCCO3)cc1
inactive: [1] 97.1% | [2] 101% | [3] 103% | [4] 98.9% | [5] 82.7% | [6] 102% | [7] 96.3%

CCCCCCCCCCCCCCCCCC(=O)OCCCCCCC
inactive: [1] 110% | [2] 94.6% | [3] 97.5% | [4] 107% | [5] 118% | [6] 102% | [7] 97.6%

CCCC1(CC(=O)O)OCCc2c1[nH]c1ccccc21 (centres undefined)
inactive: [1] 119% | [2] 106% | [3] 115% | [4] 102% | [5] 107% | [6] 69.9% | [7] 102%

CCn1cc(C(=O)O)c(=O)c2cnc(N3CCCC3)nc21
inactive: [1] 104% | [2] 94.2% | [3] 106% | [4] 103% | [5] 96.9% | [6] 107% | [7] 108%

CN(C)CCN1C(=O)c2cccc3c(-c4ccc5ncn(C6CCCCC6)c5c4)ccc(c23)C1=O
inactive: [1] 56.5% | [2] 39.9% | [3] 21.4% | [4] 12.1% | [6] 39.8% | [7] 24.8%
active: [5] 8.6%

COc1ccc(-c2nc3ncccn3c2-c2nnc(-c3ccsc3C)o2)cc1
inactive: [1] 63.6% | [2] 94.6% | [3] 94.6% | [4] 77.1% | [5] 88.9% | [6] 102% | [7] 98.6%

COc1ccc(NC(=O)CSc2nc3ccccc3c(=O)n2CCc2ccccc2)cc1
inactive: [1] 91.8% | [2] 90.5% | [3] 89.1% | [4] 89.9% | [5] 87.6% | [6] 106% | [7] 84.4%

COc1ccc(-c2nsc3c2NC(=O)CC3c2ccc(F)cc2)cc1 (centres undefined)
inactive: [1] 28% | [3] 21.4% | [4] 22% | [5] 19.5% | [6] 56.7% | [7] 22.2%
active: [2] -56.1%

CCOC(=O)N1C=CC2C=CC1C1C=CC=CC2N1C(=O)OCC (centres undefined)
inactive: [1] 89.4% | [3] 82% | [4] 76.8% | [5] 94.7% | [6] 82.1% | [7] 84.9%
active: [2] 3.79%

CCN(CC)CCC(CNc1c(C)cnc2cc(Cl)ccc12)c1ccc(Cl)c(Cl)c1 (centres undefined)
inactive: [1] 75.1% | [3] 46.2% | [4] 27.4% | [5] 21.7% | [7] 71.3%
active: [2] 0.88% | [6] -18.2%

COc1cc(/C=C\c2cc(OC)c(OC)c(OC)c2)cc(NS(=O)(=O)c2ccc(Cl)cc2)c1OC
inactive: [1] 40.6% | [3] 30.4% | [4] 26.5% | [5] 14.7% | [6] 18.6% | [7] 25.1%
active: [2] -39.1%

CSc1nc(=O)n(Cc2ccc(Cl)cc2)c(=O)[nH]1
inactive: [1] 98% | [2] 114% | [3] 110% | [4] 99.3% | [5] 103% | [6] 103% | [7] 108%

COc1ccc(-c2csc(NC(=O)CSc3nc(C)c(-c4ccccc4)n3Nc3ccccc3)n2)cc1
inactive: [1] 63.5% | [2] 56.1% | [3] 70.2% | [4] 41.7% | [5] 36.4% | [6] 78.7% | [7] 41.5%

O=C1OCC2=C1C(c1ccc(Cl)c(Cl)c1)c1cc3c(cc1N2CCO)OCCO3 (centres undefined)
inactive: [1] 60.4% | [3] 19% | [4] 20.4% | [5] 19.8%
active: [2] -52.6% | [7] 4.49%

Cc1cc(O)c(C(C)(C)C)cc1Sc1cc(C(C)(C)C)c(O)cc1C
inactive: [1] 65.9% | [2] 54.8% | [4] 34.7% | [5] 29% | [7] 47%

O=C(NC(Cc1ccc(O)cc1)C(=O)N=Nc1c(O)[nH]c2ccccc12)c1ccccc1 (centres undefined)
inactive: [1] 102% | [2] 103% | [3] 96.4% | [4] 103% | [5] 99.3% | [7] 99.2%

COc1cc(-c2cc(/C=C/C(=O)c3ccc(N)cc3)[nH]n2)cc(OC)c1OC
active: [1] -28.7% | [2] 6.15% | [3] -38.1% | [5] -81.5% | [6] -75.4% | [7] -35.1%

O=C1OCC2=C1C(c1cccc(Cl)c1)c1cc3c(cc1N2CCO)OCO3 (centres undefined)
active: [2] -46.1% | [7] 8.24%
inactive: [1] 59.6% | [3] 21.3% | [4] 23.9% | [5] 19%

O=[N+]([O-])c1ccc(Oc2cccnc2)c([N+](=O)[O-])c1
active: [3] 1.5% | [5] 8.43%
inactive: [1] 72.3% | [2] 26.9% | [4] 46.7% | [7] 56.8%

Clc1ccc(Nc2ccnc(NCCNc3ccnc4cc(Cl)ccc34)n2)cc1
active: [2] -90% | [3] -10.5% | [4] -74.6% | [5] -71.3% | [6] -89%
inactive: [1] 40.8% | [7] 33.7%

COc1ccc2c(c1)N(CCO)C1=C(C(=O)OC1)C2c1ccc(OC)c(OC)c1 (centres undefined)
active: [2] -25.9%
inactive: [1] 64.2% | [3] 17.5% | [4] 27.3% | [5] 26.7% | [7] 18.7%

O=C(Nc1ccncc1)C(=O)c1cn(S(=O)(=O)c2cccc(Cl)c2)c2ccccc12
active: [2] 1.36%
inactive: [1] 49% | [3] 47% | [4] 29.3% | [5] 24% | [7] 51.5%

COc1cc(C2CC(c3ccc(Nc4ccnc5cc(Cl)ccc45)cc3)=NN2c2ccc(Cl)cc2)cc(OC)c1OC (centres undefined)
inactive: [1] 68.4% | [3] 39.4% | [4] 29.4% | [5] 46.6% | [6] 55.4% | [7] 30.5%
active: [2] 8.05%

O=C1OCC2=C1C(c1cccc(Br)c1)c1cc3c(cc1N2CCO)CCC3 (centres undefined)
active: [2] -40% | [5] 6.12% | [7] -47.5%
inactive: [1] 15.7% | [3] 17.5% | [4] 21.4%

c1ccc([I+]c2ccccc2)cc1
inactive: [1] 65.5% | [2] 68.9% | [3] 40.8% | [4] 64% | [5] 31% | [7] 41.9%

— PubChem BioAssay (NCI)
